The values below come from PubChem BioAssay (EPA / NIEHS).

The structures appear in SMILES notation. Calls of active or inactive are those of the source. How the source made its calls: active means hit-call score of the fitted dose curve at least 0.9, where 1 is the maximum; inconclusive means response in the unintended direction; inactive means score below 0.9.

The test system of the assay is Thyroperoxidase (TPO), gene 54314. Put plainly: CCTE_Simmons_AUR_rTPO: CCTE's Amplex UltraRed Assay for Thyroperoxidase (TPO) Inhibition, Simmons Lab (AID 2283662).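 On AC50: potency for loss of signal meaning inhibition of peroxidase activity.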 The method, then: CCTE_Simmons_AUR_rTPO is a biochemical, single-readout assay that uses microsomes from rat thyroid gland in a tissue-based cell-free assay. Measurements were taken 0.5 hour after chemical dosing in a 384-well plate.CCTE_Simmons_AUR_rTPO is the assay component measured from the CCTE_Simmons_AUR_rTPO assay. It is designed to make measurements of thyroperoxidase (TPO) activity as detected with fluorescence intensity signals using the Amplex UltraRed technology as a form of enzyme activity reporter.Data from the assay component CCTE_Simmons_AUR_rTPO was analyzed at the endpoint, CCTE_Simmons_AUR_rTPO, in the positive analysis fitting direction relative to DMSO as the negative control and baseline of activity. Using a type of enzyme reporter, the Amplex UltraRed assay, loss-of-signal activity can be used to understand decreased peroxidase activity in the presence of excess […]. To generalize the intended target to other relatable targets, this assay endpoint is annotated to the oxidoreductase intended target family, where the subfamily is peroxidase.
As described previously (Paul et al., 2014), the AUR substrate was repurposed to detect peroxidase (ie, TPO) activity in the presence of excess H2O2 for the AUR-TPO assay. The reaction profile for the 384-well format AUR-TPO assay is scaled to an 80 ul assay volume containing 25 uM AUR, 300 uM H2O2, and 5 ug microsomal protein in 200 mM phosphate buffer. The assay concentration of thyroid microsomal protein was approximately […]. First, rat microsomes containing TPO and diluent 200mM potassium phosphate buffer were added to opaque, black 384-well plates (Greiner, BioExpress; Kaysville, Utah) using an automated liquid handler (BioTek MicroFlo; Winooski, Vermont) with a plastic 5 ul tubing cassette. Similarly, AUR was added next by automated liquid handling. Test compounds were administered using a HDRT as described earlier to achieve a 0.5% final DMSO concentration. Finally, H2O2 (300 uM, final concentration) was then added by the BioTek MicroFlo to initiate the reaction. Microplates were incubated at 37C in the dark for 30min. Plates were then shaken on a fluorescence plate reader (FLUOStar Optima, BMG LabTech; GmbH, Germany), and endpoint fluorescence (top read) was measured using 10 flashes per well at 544/590nm excitation/emission. Three biological replicates of technical singles were run for every chemical concentration tested. A titrated range of MMI served as a positive control for TPO inhibition on each plate of the AUR-TPO screening campaign. Test chemicals were administered as a titrated series of 8 concentrations from 5 nM up to 87.5 uM [final] for 30 minutes prior to single endpoint detection. Dimethylsulfoxide [DMSO] was used as the vehicle control. Methimazole [MMI] was used as the positive control and was administered as a titrated series of 8 concentrations from 1 nM up to 271 uM [final].
The AC50 is the concentration at which the activity in the assay is half-maximal. Take `COP(=S)(OC)SCN1C(=O)c2ccccc2C1=O`: the AC50 is 12.9 µM (active). For `CN(C)C(=O)Nc1ccc(Cl)cc1`, the AC50 was 21.7 µM (active). Same read-out and setting: under `Nc1ccc(Cc2ccc(N)cc2)cc1` stands 0.0776 µM (active); under `Nc1ccc(Cl)cc1N`, 13.1 µM (active). Consider `Oc1ccccc1Cl`, for which the result was inactive.

Turning to `CCC(C)c1ccc(O)cc1` (stereo not drawn), the AC50 is 2.88 µM (active). Same read-out and setting: under `Cc1ccc(N)c(N)c1` stands 1.68 µM (active); under `COC(=O)Nc1nc2ccccc2[nH]1`, 24.5 µM (active). Regarding `COC(=O)c1ccccc1N`, the call was inactive. As for `Cc1cc(N=Nc2ccccc2C)ccc1N`, the concentration at half-maximal activity (AC50) was 9.17 µM (active). In the case of `Nc1cc(Cl)cc(C(=O)O)c1Cl`, the AC50 was 24.2 µM (active).

Consider `CCCCC(CC)COC(=O)c1ccc(C(=O)OCC(CC)CCCC)c(C(=O)OCC(CC)CCCC)c1` (stereo not drawn), for which the AC50 was 12.7 µM (active). The same measure, in the same setting: under `CN(C)c1ccccc1` stands 22.7 µM (active); under `Cc1ccc(N=C=O)cc1N=C=O`, 16.9 µM (active). `Nc1ccc(N=Nc2ccccc2)cc1`: the concentration at half-maximal activity (AC50) is 2.53 µM (active).

`Cc1ccc(N)cc1`: the AC50 is 0.0844 µM (active).

Take `Cc1cccc(N)c1N`: the AC50 was 2.35 µM (active).

As to `c1ccc(NNc2ccccc2)cc1`, the compound was called inactive. Take `CN(C)c1ccc(C(=O)c2ccc(N(C)C)cc2)cc1`: the AC50 is 8.94 µM (active). Consider `N#CC(Br)(Br)C(N)=O`, for which the compound was called inactive.

As for `C[C@]12C=CC3=C4CCC(=O)C=C4CC[C@H]3[C@@H]1CC[C@@H]2O`, the AC50 was 7.23 µM (active). On the same count and under the same terms, under `CCOC(=O)[C@]1(c2ccccc2)Oc2ccccc2[C@@H]1N` stands 12.6 µM (active). With `Oc1ccc2ccc3cccc4ccc1c2c34`, the half-maximal activity concentration (AC50) was 10.9 µM (active). Regarding `CCCCOC(=O)c1ccccc1C(=O)OCc1ccccc1`, the compound was classed as inactive. In the case of `C=CCc1ccc2c(c1)OCO2`, the AC50 was 36.4 µM (active). Still for that read-out and setting: under `Nc1ccc(Oc2ccc(N)cc2)cc1` stands 0.831 µM (active).

For the compound `CN(C)[C@@H]1C(=O)C(C(N)=O)=C(O)[C@@]2(O)C(=O)C3=C(O)c4c(O)cccc4[C@@](C)(O)[C@H]3C[C@@H]12`, the AC50 is 10.7 µM (active). `CO[C@@H]1[C@H](OC(=O)NC(=O)CCl)CC[C@]2(CO2)[C@H]1[C@@]1(C)O[C@@H]1CC=C(C)C`: the compound was classed as inactive.
